# Reference: PubChem BioAssay AID540276 (National Center for Advancing Translational Sciences (NCATS), 2011)
# The campaign covered roughly 300,000 compounds. About 5,400 (1.8%) were called active. Another 28% or so got no clear call; they are omitted. Shown is part of a subset that was picked to be rich in actives. Values without a mark were called inactive. The call rests on the fitted dose curve; tested in HEK293 cells. Non-standard residues stand in square brackets, D forms with d. Residues, ends and D or L forms follow the SMILES beside them. ξ: configuration not given here. Ac5c = NC1(C(=O)O)CCCC1; ξS = NC(CO)C(=O)O
# Experiment: qHTS for inhibitors of binding or entry into cells for Marburg Virus
# Conditions: Marburg virus pseudotyped entry inhibition, cell reporter; series mostly up to 37.8 µM; activity change, negative = inhibition: at the top concentration
# On the % scale 0 is the no-effect control and ±100 the full control effect; potency means the concentration at half of the fitted maximal effect.
SMILES,"activity change, negative = inhibition",Potency
CCOC(=O)C(CO)NC(=O)C1(NC(C)=O)CCCC1 (stereo not given) (Ac-[Ac5c]-[ξS]-OEt),6.4% [at 46.1 µM],–
CC1=NN(C(=O)CCc2ccccc2O)C(O)(C(F)(F)F)C1 (stereo not given),0.302%,–
NS(=O)(=O)c1cccc(NC(=O)COC(=O)c2cc([N+](=O)[O-])ccc2N2CCCC2)c1,-19.3%,–
Cc1ccc(NNC(=O)c2cccs2)cc1Cl,–,6.31 µM (active)
CCCCc1nc2cc(C(=O)NCCc3cnn(C)c3)ccc2o1,1.86%,–
COc1ccccc1OCCNCC(O)COc1cccc2[nH]c3ccccc3c12 (stereo not given),–,11.6 µM (active)
CC(C)Cn1c(=O)c2ccccc2n2c(CCC(=O)NCc3ccccn3)nnc12,22.8% [at 46.1 µM],–
Cc1nc(CN(C)C(=O)CC2C(=O)NCCN2Cc2ccc(F)cc2)cs1 (stereo not given),0.836%,–
Oc1ccc2ccccc2c1N=Nc1nccs1,–,3.55 µM (active)
Cc1oc2ccc(O)c(CN3CCOCC3)c2c1C(=O)Nc1cccc(Cl)c1C,-0.854% [at 46.1 µM],–
CC(=O)c1ccc(N2CCN(C(=O)CCc3ccccc3)CC2)cc1,27.7%,–
Oc1cccc(C2c3[nH]c4ccccc4c3CCN2Cc2cnn(-c3ccccc3)c2)c1 (stereo not given),-8.18% [at 46.1 µM],–
COC(=O)CC=C[C@@H](C)[C@@H](C=NOC[C@H]1O[C@H](c2ccccc2)C=C[C@H]1Oc1ccc(OC)cc1)N[S+](=O)([O-])c1ccc(C)cc1,–,inactive
c1ccc(-c2cn3cccnc3n2)cc1,17.4%,–
COc1ccccc1C(=O)NCCC(=O)NC(C)CCc1ccccc1 (stereo not given),–,inactive
Cc1ccc(NNC(=O)c2c(F)cccc2Cl)cc1Cl,-18.7% [at 46.1 µM],–
COCCNC(=O)COc1ccc(N(C)S(=O)(=O)c2ccc3ccccc3c2)cc1,9.59% [at 46.1 µM],–
O=C(COC(=O)c1cccs1)Nc1ccccc1Cl,17.9% [at 46.1 µM],–
CN(CC(O)COc1ccc(S(=O)(=O)N2CCOCC2)cc1Cl)C1CCCCC1 (stereo not given),–,10 µM (active)
Cc1cc(C)c(C)c(S(=O)(=O)Nc2cccnc2)c1C,-4.45% [at 46.1 µM],–
Cc1ccc2nc(SCC(=O)NC3CCCC3)[nH]c2c1,24.9% [at 46.1 µM],–
CNC(=O)C1CC(=O)N(c2ccc(OCC(=O)Nc3ccccc3C)cc2)C1 (stereo not given),5.17%,–

SMILES,"activity change, negative = inhibition",Potency
Oc1ccc(N2CCN(C(=S)NCc3ccccc3)CC2)cc1,–,3.16 µM (active)
COc1ccc(/C=N/NC(=O)c2ccc3c(c2)OCCO3)c(OC)c1,-0.257%,–
NNC(=O)c1ccc(Cl)cc1Cl,5.31%,–
Cc1ccc2[nH]c(=O)c(CC=C(Cl)Cl)c(C)c2c1,7.58% [at 46.1 µM],–
COc1ccccc1C(=O)NCCC(=O)NCC(c1ccco1)N1CCCCC1 (stereo not given),0.853%,–
COc1ccccc1NC(=O)N(O)C1(C#N)CCCCC1,-15.2%,–
CCN(CC)S(=O)(=O)c1ccc(CNC(=O)CN2C(=O)NC3(CCc4ccccc43)C2=O)cc1 (stereo not given),5.63%,–
Cc1cc(Oc2ccccc2)nc(N2CCOCC2)n1,0.114%,–
CCCc1nnc(NC(=O)CCC(=O)N2CCN(S(=O)(=O)c3ccc(OC)cc3)CC2)s1,1% [at 46.1 µM],–
NCCCCCC(=O)N/N=C/c1ccc2nccnc2c1,–,2.82 µM (active)
CN(C)C(=O)c1ccc(NC(=O)c2ccccc2-c2ccccc2)cc1,0.637% [at 46.1 µM],–
CCOC(=O)c1sc2nc(CSc3ccccc3)[nH]c(=O)c2c1C,–,8.91 µM (active)
CCOC(=O)N/N=C1\C[C@@H](O)[C@@H](O)[C@@H]2[C@@H]3C(=O)N(C4CCCCC4)C(=O)[C@@H]3CC[C@@H]12,19.7% [at 14.2 µM],–
CCOc1cc(CNCc2ccccn2)ccc1OCC(=O)NC(C)(C)C,–,7.08 µM (active)
O=[N+]([O-])c1ccc(C=Nc2ccc(Cl)cc2Cl)s1,–,5.8 µM (active)
CC(NC(=O)Cn1cc(C(F)(F)F)cc(Cl)c1=O)c1ccccc1 (stereo not given),12.4% [at 46.1 µM],–
COc1ccccc1S(=O)(=O)c1c(C)cc(C)[nH]c1=O,11.3% [at 46.1 µM],–
COc1cc(/C=N/NC(=O)c2ccc(N3CCCC3=O)cc2)ccc1O,-7.56%,–
CCN1CCN(C(=O)c2ccc(CN(c3ccc(C)c(C)c3)S(C)(=O)=O)cc2)CC1,-17.9% [at 46.1 µM],–
Cc1ccc(C(=O)OCC(=O)N2CCCCCC2)cc1S(=O)(=O)N1CCOCC1,4.19%,–
Cc1ccc(NS(=O)(=O)c2ccc(C)c(NC(=O)COc3ccc4ccccc4c3)c2)c(C)c1,–,11.2 µM (active)
CCOc1ccc(C(O)Cc2nc3ccccc3n2C)cc1 (stereo not given),14.5%,–

SMILES,"activity change, negative = inhibition",Potency
Cc1ccc(S(=O)(=O)N2CCN=C2SCc2c(F)cccc2Cl)cc1,18.5%,–
Cc1ccccc1NC(=S)N(CCCN1CCOCC1)Cc1cccs1,18.9%,–
CSc1ccc(/C=N\NC(=O)COc2ccc(Cl)cc2Br)cc1,-19%,–
Cc1ccc(-c2cc(N)on2)cc1,6.12%,–
COc1ccc(/C=N/Nc2nc(-c3ccc(C)cc3)c(C#N)c(=O)[nH]2)cc1,-0.691%,–
CNN/C(N=Cc1ccc([N+](=O)[O-])s1)=N\S(=O)(=O)c1cc(C)c(Cl)cc1SCc1ccccc1,-8.61%,–
O=C1OC(Cc2ccccc2)C(c2ccccc2)C1=O (stereo not given),3.11%,–
Cc1cc(=O)oc2c(C)c(OC(C)C(=O)NC3CCN(Cc4ccccc4)CC3)ccc12 (stereo not given),-7.42% [at 46.1 µM],–
CCOc1ccc(C2NC(=S)NC3=C2CCc2ccccc23)cc1 (stereo not given),–,7.94 µM (active)
COCCNCCOCCOc1cccc(OC)c1,-0.109%,–
COc1ccc(COC(=O)c2ccc(Cl)c(S(=O)(=O)N3CCOCC3)c2)cc1F,-21.5%,–
CCOc1cc(/C=N/NC(=O)OC)ccc1OCCSc1ccc(Cl)cc1,-35.7%,–
NC(=O)C1(N2CCCC2)CCN(Cc2ccccc2)CC1,-9.61%,–
CCCc1cc(=O)[nH]c(SCC(=O)Nc2ccc(C(=O)Nc3ccccc3OC)cc2)n1,-26.8%,–
COc1ccc(C2=NC3(CCCCC3)N(CC(=O)Nc3ccc(C(C)C)cc3)C2=O)cc1,–,11.2 µM (active)
S=c1[nH]nc(-c2cccnc2)n1/N=C/C(Cl)=C\c1ccccc1,-0.821%,–
CC1CCN(C(=O)/C(=C\c2ccccc2)NC(=O)c2ccccc2)CC1,-1.05% [at 46.1 µM],–
Cc1nc(-c2ccc([N+](=O)[O-])cc2)c(-c2ccccc2)o1,-2.14%,–
COc1ccc(OC[C@H]2CN3[C@@H](CC[C@@H](C)[C@@H]3c3ccc(Br)cc3)C(=O)O2)cc1,-7.49% [at 14.2 µM],–
O=C1COc2ccc(C(=O)COC(=O)CCOc3ccccc3)cc2N1,-20%,–
CCOC(=O)C1=C(CN2CCCCCC2)NC(=O)NC1c1cccc([N+](=O)[O-])c1 (stereo not given),-3.93% [at 46.1 µM],–
